Source: PubChem BioAssay
In the library only some 3.8% were active in any assay of this set; here they are far more common.
A549 viability = kills or reduces viability of A549 cells in Nrf2 counter-screen | AID 504648 | Potency, µM (doses to about 46 µM), for the others: top-dose activity change, negative = cytotoxicity, hits mostly inhibitors | 390,000 compounds, 0.16% hits | A549 ARE-Fluc cells, CellTiter-Fluor viability, 18-24 h; note: % is set by controls: 0 for no effect and ±100 for the full control effect
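Cytotoxicity counterscreen: CellTiter-Fluor fluorescence was measured in A549 ARE_Fluc cells after 18-24 h of compound exposure in a concentration series. The subsequent BugLite luminescent read reports ARE-luciferase activity.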
ELG1 repair inh = inhibitors of ELG1-dependent DNA repair in HEK293T cells; HEK293T ELG1-luciferase reporter, luminescence, 16 h; DNA damage induced by 5-fluorouridine; Potency, µM (series often up to 46.1 µM), inactives show at the highest dose activity change, negative = inhibition, most hits filed as inhibitors; 330,000 compounds, 2.3% hits; AID 504467; note: % is set by controls: 0 for no effect and ±100 for the full control effect; nearly all actives have a fitted effect of over 55% in size
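In this reporter screen, reduction of luminescence relative to DMSO vehicle indicated activity. Compounds and 5-fluorouridine were added together to 2,000 cells per well, incubated for 16 hr at 37 °C, then developed with ONE-Glo.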
Nrf2 inh = blocks Nrf2 signaling; Potency, µM (series often up to 46 µM), for the others: at the top dose activity change, negative = inhibition, actives largely listed as inhibitors; 360,000 compounds, 2.1% hits; A549 ARE-Fluc reporter, luciferase luminescence, 18-24 h; note: % is set by controls: 0 for no effect and ±100 for the full control effect; nearly all actives have a fitted effect of over 60% in size
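Reporter: ARE-Fluc in A549. Exposure: 18-24 h, 37 °C, 5% CO2, 5% FBS OPTI-MEM. Readouts: fluorescent cytotoxicity (CellTiter-Fluor), then luminescent Nrf2 signal after BugLite.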
Nrf2 activator = activators of Nrf2 (ARE) signaling. AREc32 ARE-luciferase reporter (MCF7-derived line), luminescence, 24 h. Potency, µM (series often up to 46.1 µM), for the others: top-dose activation, usual class: activators. 410,000 compounds, 0.31% hits; note: % of control where 0% means no effect; nearly all actives have a fitted effect of over 65% in size
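Nrf2 activation is followed as ARE-luciferase induction in the AREc32 line after one day of compound treatment; luminescence is read with Steady-Glo.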
mIDH1 inhibitor = inhibitors of human mutant IDH1 R132H; O75874; IDH1-R132H enzyme, NADPH consumption, diaphorase/resazurin fluorescence; Potency, µM (titrated, usually from 76.6 µM), for inactives: top-dose activity change, negative = inhibition, usual class: inhibitors; 390,000 compounds, 0.093% hits; AID 602179; note: % is set by controls: 0 for no effect and ±100 for the full control effect; nearly all actives have a fitted effect of over 65% in size
Target sequence (O75874 whole entry R132H, stated change not applied): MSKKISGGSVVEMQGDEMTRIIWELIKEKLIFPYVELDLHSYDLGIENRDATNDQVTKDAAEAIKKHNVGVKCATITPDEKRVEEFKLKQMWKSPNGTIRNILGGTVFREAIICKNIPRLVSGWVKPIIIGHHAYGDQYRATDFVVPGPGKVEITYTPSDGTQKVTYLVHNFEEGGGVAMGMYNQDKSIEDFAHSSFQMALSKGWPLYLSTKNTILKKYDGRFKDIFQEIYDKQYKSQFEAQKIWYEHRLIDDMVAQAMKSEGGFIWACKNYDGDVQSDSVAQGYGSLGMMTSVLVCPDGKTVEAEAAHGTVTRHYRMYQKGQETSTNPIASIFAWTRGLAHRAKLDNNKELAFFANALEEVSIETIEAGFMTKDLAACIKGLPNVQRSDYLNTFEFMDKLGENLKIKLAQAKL
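IDH1-R132H (0.5 ug/mL) preincubated 30 min with compound, then NADPH (0.016 mM) and alpha-KG (2 mM) added; 80 min at RT, pH 7.5. Remaining NADPH coupled via diaphorase/resazurin to fluorescence (540/590 nm); concentration-response curves normalized to no-enzyme control.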
* = called active by the depositor; ? = inconclusive; · = not tested or not shown. Calls come from the whole dose curve; as a rule, active = well fitted curve in the direction sought with a large enough effect; inconclusive = small, poorly fitted or top-dose-only effect, or another doubt; inactive = no such curve, though single readings can be large; an effect the other way counts as inactive or inconclusive. Potency is the fitted concentration of half-maximal effect.

SMILES | A549 viability | ELG1 repair inh | Nrf2 inh | Nrf2 activator | mIDH1 inhibitor
COc1cccc(N2CCN(c3ncnc4c3[nH]c3ccc(F)cc34)CC2C)c1 (stereo not drawn) | 18µM* | ? | 6.5µM* | -4% | 2%
CCN(c1ccccc1)S(=O)(=O)c1ccc(Cl)c(NC(=O)Nc2ccc(Cl)cc2C#N)c1 | ? | -25% | ? | 3% | 0%
COCCn1c(CNC(=O)c2ccc(C)cc2)nc2cccnc21 | -3% | · | · | 1% | 7%
CC(=O)n1cc([C@@H]2C=C(C(=O)N3CCN(Cc4ccccc4)CC3)O[C@H](OCc3ccc(CO)cc3)C2)c2ccccc21 | -20% | 9.2µM* | ? | 8% | 3%
O=S(=O)(c1ccc2ccccc2c1)N1CCN(C(=S)Nc2ccc(F)c(Cl)c2)CC1 | -1% | ? | ? | 1% | 9%
O=C1c2ccccc2C(=O)N1c1ccccc1O | 2% | · | -9% | · | ·
Cc1ccc(-n2nc(C)c3c(-c4cccs4)c(C#N)c(N)nc32)cc1 | 1% | 13µM* | -8% | 5% | 3%
COc1ccc(NC(=O)CCn2nc(-c3ccccc3OC)c3c(C)cc(C)nc32)cc1 | -5% | · | -15% | 1% | 0%
Nc1ncnc2c1nc(Cl)n2[C@@H]1O[C@H](CO)[C@@H](O)[C@@H]1O | -14% | · | 21µM* | · | ·
Cc1ccc(OCc2nnc(SC(C)C(=O)O)n2-c2ccccc2)cc1 (stereo not drawn) | -2% | 0% | -5% | 0% | -9%
CCOc1ccc(S(=O)(=O)Nc2cccc(C(=O)N(C)Cc3cccc(OC)c3OC)c2)cc1 | 4% | -4% | -24% | 0% | 3%
Cc1ccc(CC2S/C(=N/N=C/c3ccco3)NC2=O)cc1 (stereo not drawn) | 12% | 3% | 1% | 4.5µM* | 7%
Cc1ccc(C)c(Cn2c(=O)n(Cc3ccccc3)c(=O)c3c2c2cc(C)ccc2n3C)c1 | 5% | · | 23% | -2% | 9%
Cc1ccc2c(c1)sc(-c1ccc(N(C)C)cc1)[n+]2C | ? | ? | 2.1µM* | 8% | 10%
S=c1[nH]c(=S)c2[nH]cnc2[nH]1 | -12% | · | 6% | · | ·
Cc1ccc(C(=O)N2CCN(c3ccc(F)cc3)CC2)cc1S(=O)(=O)N1CCCCC1 | -10% | ? | 12µM* | -1% | 3%
CN(CCCNC(=O)c1ccccc1F)CCCNC(=O)c1ccccc1F | 12% | 11% | -12% | 0% | 2%
Cc1ccc(NC(=O)N(Cc2c[nH]c3ccccc23)C2CCCCCC2)cc1C | 3% | · | ? | 8% | -6%
COc1cc(-c2nnc3n(CCc4ccccc4)c(=O)c4ccccc4n23)cc(OC)c1OC | -1% | 21µM* | 11% | 2% | -1%
N=c1ccn2c(n1)OC1C(O)C(CO)OC12 (stereo not drawn) | 0% | -14% | 0.18µM* | 0% | -3%
COc1ccc(NC(=O)c2ccco2)cc1NC(=O)C(C)(C)Oc1ccc(Cl)cc1 | -23% | · | 21µM* | 10% | 2%
N#CC1=C(N)NC(SCc2ccc(Br)cc2)=C(C#N)C12CCCCC2 | 5% | ? | ? | 0% | -1%
CCCN1CNc2c(c(=O)[nH]c(=S)n2CCc2cc(C)ccc2C)C1 | 8% | · | 2% | · | ·
COc1ccccc1N1CCN(c2c3c(nc4nncn24)CCC3)CC1 | 3% | · | 6% | 0% | ·
O=C(c1cnc(N2CCN(c3ncccn3)CC2)c2ccccc12)N1CCN(c2ccccn2)CC1 | -2% | ? | ? | 0% | -3%
SMILES | A549 viability | ELG1 repair inh | Nrf2 inh | Nrf2 activator | mIDH1 inhibitor
O=C(Nc1cc2c(cc1Cl)-c1ccc([N+](=O)[O-])cc1C2=NO)C(F)(F)F | -6% | · | 4% | 8% | -2%
COc1ccc(CCNC(=O)c2ccc(CS(=O)(=O)c3ccc(C)cc3)o2)cc1OC | 8% | 16µM* | 21µM* | -1% | 4%
COc1ccccc1N=c1scc(-c2ccc3c(c2)NC(=O)CO3)n1CC1CCCO1 (stereo not drawn) | -7% | 16µM* | ? | 2% | 0%
Cc1ccc(CNc2ncnc3onc(-c4ccc(F)cc4)c23)cc1 | 6% | · | ? | 5% | -16%
Cc1ccn2c(Nc3ccccc3)c(-c3ccccn3)nc2c1 | ? | ? | 26µM* | 0% | -2%
COCCNC(=O)CSc1nnc2[nH]c(=O)cc(C)n12 | -18% | · | · | -1% | -6%
COc1cc2nc(C3CCC3)nc(N3CCN(c4ccccn4)CC3)c2cc1OC | ? | 10µM* | 26µM* | 1% | ?
N=c1c2c(ccn1Cc1ccccc1)Oc1ccc3ccccc3c1C2c1ccccc1 (stereo not drawn) | 12µM* | · | 5.2µM* | · | ·
Cc1cc2c(s1)c1cnn(Cc3ccc(F)c(F)c3F)c(=O)c1n2C | 2% | · | -4% | · | ·
CC1CCC(NC(=O)CCS(=O)(=O)c2ccc3c(c2)CCN3C(=O)C2CC2)CC1 (stereo not drawn) | 1% | 12% | -3% | 0% | 12%
Cc1cc2c(s1)c1cnn(Cc3cccc(Br)c3)c(=O)c1n2C | -1% | · | ? | · | ·
O=C(COc1ccccc1Cl)Nc1ccc(CN2CCOCC2)cc1 | -4% | 0% | 23µM* | 2% | -9%
O=C(C1=C[C@H](c2coc3ccccc3c2=O)C[C@H](OCc2ccc(CO)cc2)O1)N1CCN(Cc2ccc3c(c2)OCO3)CC1 | -1% | 13µM* | -24% | 6% | 1%
CCn1ccc2cc(S(=O)(=O)N3CCCN(C(=O)Nc4ccc(C)c(F)c4)CC3)ccc21 | 3% | · | · | 6% | 4%
CCCCNS(=O)(=O)c1ccc(NC(=O)C(Sc2ccccc2)c2ccccc2)cc1 (stereo not drawn) | ? | 18µM* | ? | 1% | 1%
CCc1ccc(NC(=O)c2ccc3[nH]c(C)c(C)c3c2)cc1 | 12% | · | ? | 5% | 15%
Nc1c(C(=O)c2ccccc2)sc(Nc2ccccc2)c1S(=O)(=O)c1ccccc1 | -21% | ? | ? | 0% | -5%
